# Data from PubChem BioAssay (NCI).
# This is part of a sample that, as a whole, favours compounds with a hit. Of some 79,000 tested, about 15% had one in any assay. Unmarked numbers belong to inactive results. Active and inactive are the calls of the source. Rule as the data show it: active = growth inhibition above about 70%; inactive = the rest.
# How the values were obtained:
# [1] = NCI Yeast Anticancer Drug Screen. Data for the rad52 strain (AID 147);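 also: 0% = growth of vehicle-treated control cultures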; conditions: S. cerevisiae rad52 mutant growth inhibition, active compounds read high
# Outline: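 Read-out: growth inhibition versus vehicle-treated controls. Cells were a DNA repair-deficient yeast strain treated with compounds.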
# [2] = NCI Yeast Anticancer Drug Screen. Data for the wt1 strain (AID 149);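 also: 0% = growth of vehicle-treated wt1 cultures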; conditions: S. cerevisiae wt1 strain (SPY 50644) growth inhibition, active compounds read high
# Outline: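 Measured: growth of wt1 yeast under compound versus vehicle treatment, reported as inhibition.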
# [3] = NCI Yeast Anticancer Drug Screen. Data for the rad50EPP+ strain (AID 151);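 also: 0% = growth of vehicle-treated control cultures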; conditions: S. cerevisiae rad50 mutant strain, active compounds read high
# Outline: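 Growth inhibition read against vehicle controls in rad50EPP+ yeast, a strain altered in DNA damage repair, after compound exposure.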
# [4] = NCI Yeast Anticancer Drug Screen. Data for the mgt1 strain (AID 153); conditions: S. cerevisiae mgt1 mutant growth inhibition, active compounds read high
# Outline: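 mgt1 yeast grown with test compound; read-out is growth inhibition versus vehicle-treated cultures.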
# [5] = NCI Yeast Anticancer Drug Screen. Data for the rad50 strain (AID 155);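 also: 0% = growth of vehicle-only cultures of the same strain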; conditions: S. cerevisiae rad50 strain growth inhibition, active compounds read high
# Outline: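 Growth of the mutant yeast was measured after compound exposure and referenced to vehicle-treated cultures.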
# [6] = NCI Yeast Anticancer Drug Screen. Data for the mec2-1 strain (AID 157); conditions: S. cerevisiae mec2-1 strain, active compounds read high
# Outline: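 Yeast mec2-1 mutant treated with compound. Readout: growth inhibition vs vehicle controls.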
# [7] = NCI Yeast Anticancer Drug Screen. Data for the rad14 strain (AID 159);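 also: 0% = growth of vehicle-treated control cultures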; conditions: S. cerevisiae rad14 strain growth inhibition, active compounds read high
# Outline: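 Here, inhibition of yeast growth was measured after compound exposure, using a strain with a genetic defect in DNA damage repair and vehicle-treated cultures as the reference.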
# [8] = NCI Yeast Anticancer Drug Screen. Data for the sgs1 mgt1 strain (AID 161);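 also: 0% = growth of cultures given vehicle only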; conditions: S. cerevisiae sgs1 mgt1 strain, active compounds read high
# Outline: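 Genetically altered yeast, compound exposure, growth inhibition relative to vehicle.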
# [9] = NCI Yeast Anticancer Drug Screen. Data for the cln2 rad14 strain (AID 165);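 also: 0% = growth equal to vehicle treated cultures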; conditions: S. cerevisiae cln2 rad14 strain, active compounds read high
# Outline: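 cln2 rad14 yeast strain; compound exposure; growth inhibition read vs vehicle controls.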
# [10] = NCI Yeast Anticancer Drug Screen. Data for the bub3 strain (AID 167); conditions: S. cerevisiae bub3 mutant strain, active compounds read high
# Outline: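 Whole-cell yeast assay. The mutant strain was incubated with compounds, and growth inhibition was determined by comparison with vehicle-treated cells.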
# [11] = NCI Yeast Anticancer Drug Screen. Data for the wt2 strain (AID 169);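 also: 0% = growth of vehicle-treated yeast cultures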; conditions: S. cerevisiae wt2 strain growth inhibition, active compounds read high
# Outline: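 Read-out: growth inhibition versus vehicle-treated control cultures after compound exposure of the yeast strain.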
# [12] = NCI Yeast Anticancer Drug Screen. Data for the mlh1 strain (AID 171);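 also: 0% = growth of vehicle-treated control cultures of the same strain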; conditions: S. cerevisiae mlh1 strain growth inhibition, active compounds read high
# Outline: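 Read-out: growth inhibition versus vehicle controls. Strain: engineered yeast with a defined DNA repair or cell cycle defect, compound-treated.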
# [13] = NCI Yeast Anticancer Drug Screen. Data for the mlh1 rad18 strain (AID 175); conditions: S. cerevisiae mlh1 rad18 strain growth inhibition, active compounds read high
# Outline: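 Yeast w/ defined DNA-repair lesions; compound exposure; growth vs vehicle controls → % inhibition.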
# [14] = NCI Yeast Anticancer Drug Screen. Data for the rad18 strain (AID 177); conditions: S. cerevisiae rad18 mutant growth inhibition, active compounds read high
# Outline: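 Readout: growth inhibition vs vehicle controls. Cells: genetically altered yeast strain, DNA repair defect.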
# [15] = NCI Yeast Anticancer Drug Screen. Data for the CLN2oe strain (AID 163);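 also: 0% = growth of vehicle-only control cultures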; conditions: S. cerevisiae CLN2oe strain, active compounds read high
# Outline: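 Read-out: yeast growth inhibition, expressed relative to vehicle-only controls. The strain bears an engineered cell-cycle alteration.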
# [16] = NCI Yeast Anticancer Drug Screen. Data for the sgs1 strain (AID 173);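 also: 0% = growth of vehicle-only control cultures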; conditions: S. cerevisiae sgs1 mutant, active compounds read high
# Outline: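 Read-out: yeast growth inhibition relative to vehicle controls, following compound exposure of a strain with a defined DNA repair/cell cycle alteration.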
# [17] = at 5.0 µM (retest, dose inferred, filed as 0.5)
# [18] = at 50.0 µM (retest, dose inferred, filed as 5.0)
compound,measurement,setting,value
COC(=O)C1C2c3ccccc3C(c3ccccc32)C1C(=O)OC (stereo not drawn),growth inhibition,[1]; at 1.2 µM,3%
same,growth inhibition,[1]; at 3.7 µM,10%
same,growth inhibition,[1]; at 11.0 µM,9%
same,growth inhibition,[1]; at 33.0 µM,10%
same,growth inhibition,[1]; at 100.0 µM,10%
same,growth inhibition,[2]; at 1.2 µM,7%
same,growth inhibition,[2]; at 3.7 µM,5%
same,growth inhibition,[2]; at 11.0 µM,5%
same,growth inhibition,[2]; at 33.0 µM,8%
same,growth inhibition,[2]; at 100.0 µM,7%
same,growth inhibition,[3]; at 1.2 µM,4%
same,growth inhibition,[3]; at 3.7 µM,5%
same,growth inhibition,[3]; at 11.0 µM,4%
same,growth inhibition,[3]; at 33.0 µM,7%
same,growth inhibition,[3]; at 100.0 µM,10%
same,growth inhibition,[4]; at 1.2 µM,-2%
same,growth inhibition,[4]; at 3.7 µM,-1%
same,growth inhibition,[4]; at 11.0 µM,-2%
same,growth inhibition,[4]; at 33.0 µM,2%
same,growth inhibition,[4]; at 100.0 µM,11%
same,growth inhibition,[5]; at 1.2 µM,4%
same,growth inhibition,[5]; at 3.7 µM,1%
same,growth inhibition,[5]; [17],6%
same,growth inhibition,[5]; at 11.0 µM,3%
same,growth inhibition,[5]; at 33.0 µM,7%
same,growth inhibition,[5]; [18],47%
same,growth inhibition,[5]; at 50.0 µM,14.8%
same,growth inhibition,[5]; at 100.0 µM,7%
same,growth inhibition,[6]; at 1.2 µM,-2%
same,growth inhibition,[6]; at 3.7 µM,-3%
same,growth inhibition,[6]; [17],-3%
same,growth inhibition,[6]; at 11.0 µM,-1%
same,growth inhibition,[6]; at 33.0 µM,0%
same,growth inhibition,[6]; [18],15%
same,growth inhibition,[6]; at 50.0 µM,41.5%
same,growth inhibition,[6]; at 100.0 µM,9%
same,growth inhibition,[7]; at 1.2 µM,2%
same,growth inhibition,[7]; at 3.7 µM,2%
same,growth inhibition,[7]; at 11.0 µM,0%
same,growth inhibition,[7]; at 33.0 µM,8%
same,growth inhibition,[7]; at 100.0 µM,13%
same,growth inhibition,[8]; [17],5%
same,growth inhibition,[8]; [18],70% (active)
same,growth inhibition,[8]; at 50.0 µM,72.5% (active)
same,growth inhibition,[9]; [17],-3%
same,growth inhibition,[9]; [18],28%
same,growth inhibition,[9]; at 50.0 µM,8.85%
same,growth inhibition,[10]; at 1.2 µM,-1%
same,growth inhibition,[10]; at 3.7 µM,-2%
same,growth inhibition,[10]; [17],19%
same,growth inhibition,[10]; at 11.0 µM,-4%
same,growth inhibition,[10]; at 33.0 µM,1%
same,growth inhibition,[10]; [18],27%
same,growth inhibition,[10]; at 50.0 µM,14.4%
same,growth inhibition,[10]; at 100.0 µM,2%
same,growth inhibition,[11]; at 1.2 µM,-2%
same,growth inhibition,[11]; at 3.7 µM,-6%
same,growth inhibition,[11]; at 11.0 µM,-1%
same,growth inhibition,[11]; at 33.0 µM,5%
same,growth inhibition,[11]; at 100.0 µM,-1%
same,growth inhibition,[12]; at 1.2 µM,-2%
same,growth inhibition,[12]; at 3.7 µM,-2%
same,growth inhibition,[12]; at 11.0 µM,-3%
same,growth inhibition,[12]; at 33.0 µM,1%
same,growth inhibition,[12]; at 100.0 µM,11%
same,growth inhibition,[13]; [17],17%
same,growth inhibition,[13]; [18],69%
same,growth inhibition,[13]; at 50.0 µM,17.1%
same,growth inhibition,[14]; at 1.2 µM,0%
same,growth inhibition,[14]; at 3.7 µM,2%
same,growth inhibition,[14]; at 11.0 µM,4%
same,growth inhibition,[14]; at 33.0 µM,7%
same,growth inhibition,[14]; at 100.0 µM,8%
C[C@@]12CCC(=O)C=C1CC[C@H]1C2=CC[C@]2(C)C1CC[C@@]2(C)O (stereo partly drawn),growth inhibition,[1]; at 1.2 µM,-12%
same,growth inhibition,[1]; at 3.7 µM,-3%
same,growth inhibition,[1]; at 11.0 µM,-4%
same,growth inhibition,[1]; at 33.0 µM,69%
same,growth inhibition,[1]; at 100.0 µM,91% (active)
same,growth inhibition,[2]; at 1.2 µM,-13%
same,growth inhibition,[2]; at 3.7 µM,-26%
same,growth inhibition,[2]; at 11.0 µM,-23%
same,growth inhibition,[2]; at 33.0 µM,54%
same,growth inhibition,[2]; at 100.0 µM,91% (active)
same,growth inhibition,[3]; at 1.2 µM,-1%
same,growth inhibition,[3]; at 3.7 µM,-6%
same,growth inhibition,[3]; at 11.0 µM,-8%
same,growth inhibition,[3]; at 33.0 µM,-12%
same,growth inhibition,[3]; at 100.0 µM,1%
same,growth inhibition,[4]; at 1.2 µM,12%
same,growth inhibition,[4]; at 3.7 µM,19%
same,growth inhibition,[4]; at 11.0 µM,38%
same,growth inhibition,[4]; at 33.0 µM,86% (active)
same,growth inhibition,[4]; at 100.0 µM,96% (active)
same,growth inhibition,[5]; at 1.2 µM,1%
same,growth inhibition,[5]; at 3.7 µM,7%
same,growth inhibition,[5]; [17],27%
same,growth inhibition,[5]; at 11.0 µM,5%
same,growth inhibition,[5]; at 33.0 µM,63%
same,growth inhibition,[5]; [18],60%
same,growth inhibition,[5]; at 50.0 µM,74.2% (active)
same,growth inhibition,[5]; at 100.0 µM,85% (active)
same,growth inhibition,[6]; at 1.2 µM,8%
same,growth inhibition,[6]; at 3.7 µM,10%
same,growth inhibition,[6]; [17],44%
same,growth inhibition,[6]; at 11.0 µM,15%
same,growth inhibition,[6]; at 33.0 µM,85% (active)
same,growth inhibition,[6]; [18],82% (active)
same,growth inhibition,[6]; at 50.0 µM,66.5%
same,growth inhibition,[6]; at 100.0 µM,96% (active)
same,growth inhibition,[7]; at 1.2 µM,-22%
same,growth inhibition,[7]; at 3.7 µM,-25%
same,growth inhibition,[7]; at 11.0 µM,-10%
same,growth inhibition,[7]; at 33.0 µM,70% (active)
same,growth inhibition,[7]; at 100.0 µM,92% (active)
same,growth inhibition,[8]; [17],-27%
same,growth inhibition,[8]; [18],78% (active)
same,growth inhibition,[8]; at 50.0 µM,77.5% (active)
same,growth inhibition,[15]; at 1.2 µM,32%
same,growth inhibition,[15]; at 3.7 µM,-2%
same,growth inhibition,[15]; at 11.0 µM,0%
same,growth inhibition,[15]; at 33.0 µM,75% (active)
same,growth inhibition,[15]; at 100.0 µM,93% (active)
same,growth inhibition,[9]; [17],46%
same,growth inhibition,[9]; [18],30%
same,growth inhibition,[9]; at 50.0 µM,56.9%
same,growth inhibition,[10]; at 1.2 µM,-1%
same,growth inhibition,[10]; at 3.7 µM,19%
same,growth inhibition,[10]; [17],-28%
same,growth inhibition,[10]; at 11.0 µM,28%
same,growth inhibition,[10]; at 33.0 µM,80% (active)
same,growth inhibition,[10]; [18],54%
same,growth inhibition,[10]; at 50.0 µM,75.5% (active)
same,growth inhibition,[10]; at 100.0 µM,96% (active)
same,growth inhibition,[11]; at 1.2 µM,-26%
same,growth inhibition,[11]; at 3.7 µM,-19%
same,growth inhibition,[11]; at 11.0 µM,-18%
same,growth inhibition,[11]; at 33.0 µM,64%
same,growth inhibition,[11]; at 100.0 µM,92% (active)
same,growth inhibition,[12]; at 1.2 µM,-27%
same,growth inhibition,[12]; at 3.7 µM,-11%
same,growth inhibition,[12]; at 11.0 µM,4%
same,growth inhibition,[12]; at 33.0 µM,63%
same,growth inhibition,[12]; at 100.0 µM,90% (active)
same,growth inhibition,[16]; at 1.2 µM,1%
same,growth inhibition,[16]; at 3.7 µM,-6%
same,growth inhibition,[16]; at 11.0 µM,14%
same,growth inhibition,[16]; at 33.0 µM,72% (active)
same,growth inhibition,[16]; at 100.0 µM,91% (active)
same,growth inhibition,[14]; at 1.2 µM,-2%
same,growth inhibition,[14]; at 3.7 µM,0%
same,growth inhibition,[14]; at 11.0 µM,10%
same,growth inhibition,[14]; at 33.0 µM,76% (active)
same,growth inhibition,[14]; at 100.0 µM,92% (active)
